Results on eight compounds are retold here after PubChem BioAssay (NCI).

This is part of a sample that, as a whole, favours compounds with a hit. Of some 83,000 tested, about 20% had one in any assay.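 In brief: 96-well plates, 48 h treatment, single concentration, percent growth endpoint.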 A number with no mark means an inactive call. Activity calls are given as the source filed them. How the source made its calls: active means growth percent below 10; inactive means the rest.

Common to all, as to test: NCI-60 one-dose screen, 48 h (100 = growth as untreated, 0 = no growth, -100 = all killed)
Details in all cases: 10 µM unless noted

The subject of test [1] is DU-145 prostate.
The test system of test [2] is K-562 leukemia.
For test [3], the system named is MALME-3M melanoma.
The subject of test [4] is MDA-MB-231 breast.
The test system of test [5] is RXF 393 renal.
Test [6] relates to SF-268 CNS.
Test [7] relates to SF-295 CNS.
For test [8], the system named is SF-539 CNS.
The test system of test [9] is UACC-257 melanoma.
Test [10] has as its system M14 melanoma.
The subject of test [11] is HCT-15 colon.
The test system of test [12] is HT29 colon.
In test [13] the test system is SNB-75 CNS.
For test [14], the system named is SNB-19 CNS.
In test [15] the test system is U251 CNS.
Test [16] has as its system PC-3 prostate.
In test [17] the test system is SK-MEL-5 melanoma.
In test [18] the test system is UACC-62 melanoma.
Test [19] relates to LOX IMVI melanoma.
For test [20], the system named is SK-MEL-28 melanoma.

With `COc1cc(/C=C/C(=O)C(=Cc2ccc(F)c(F)c2)C(=O)/C=C/c2ccc(O)c(OC)c2)ccc1O`, the growth in test [1] is 17.3%; in test [2], 13.7%; in [3], 51%; in test [4], 13.1%; in [5] it was -32.5% (active); in test [6], 20%. The growth in [7] is 53.7%; in test [8], 26.9%; in test [9] it was 47.3%; in [10], 2.1% (active); in [11] it was 26%; in [12], -31.4% (active). The growth in test [13] was 38.3%; in test [14] it was 63.1%; in test [15] it was 18.8%; in test [16], 30.7%; in [17], 40.9%; in test [18], 32.3%. Besides, the growth in test [19] is -82.5% (active); in [20], 36%.
Consider `COC(=O)c1c2c(c(C)[n+]([O-])c1C)C(=O)C=C(NCc1ccc(Cl)cc1)C2=O`, for which the growth in [1] is -83.7% (active); in test [2], 1.55% (active); in [3], -95% (active); in [4], -20.7% (active); in test [5] it was -31.7% (active); in [6] it was 0.305% (active). The growth in test [7] was -59.7% (active); in test [8], -89.8% (active); in test [9], -84.7% (active); in [10], -85.5% (active); in test [11] it was -54.8% (active); in test [12], 2.63% (active). The growth in [13] is -94.8% (active); in test [14], -23.5% (active); in [15] it was -7.46% (active); in [16] it was 1.07% (active); in test [17] it was -98.8% (active); in test [18], -65.5% (active). The figures for the growth in [19] and in test [20] were -23.2% (active) and 10.6%, respectively.
For the compound `Cc1ccccc1-c1cc(-c2ccc(Br)s2)[nH]c(=O)c1C#N`, the growth was 110% in test [1]; 90.3% in [2]; 88.9% in test [3]; 100% in test [4]; 106% in test [5]; 104% in [6]. Besides, the growth was 95.1% in test [7]; 112% in test [8]; 104% in [9]; 93.6% in test [10]; 98.7% in test [11]; 112% in test [12]. Further, the growth was 92.3% in test [13]; 103% in [14]; 106% in test [15]; 98.9% in test [16]; 93.1% in test [17]; 92.3% in test [18]. Also, the growth in [19] is 94.2%; in test [20], 108%.
Turning to `COc1cc(/C=N/NC(=O)c2cnn3c2NC(c2ccccc2)C3)cc(OC)c1OC` (stereo not given), the growth in [1] was 90.8%; in [2], 31.6%; in test [3], 65.2%; in test [4], 67.1%; in test [5], 87.7%; in test [6], 81.4%. Also, the growth is 53.1% in test [7]; 68.1% in [8]; 86.5% in test [9]; 50.3% in test [10]; 37.7% in test [11]; 20.5% in test [12]. Further, the growth in test [13] was 52.4%; in test [14], 66.2%; in test [15], 66.9%; in [16], 56.2%; in test [17], 50.4%; in test [18], 57.4%. Besides, the values for the growth in [19] and in test [20] were 61.3% and 70.4%, respectively.
For the compound `Cc1nc2ccc(Cl)cc2n1C`, the growth was 115% in [1]; 92.4% in test [2]; 106% in test [3]; 118% in test [4]; 101% in test [5]; 103% in test [6]. The growth in test [7] was 104%; in test [8], 106%; in test [9] it was 100%; in [10] it was 106%; in test [11], 113%; in test [12] it was 98.8%. In addition, the growth was 103% in test [13]; 99.5% in test [14]; 99.7% in test [15]; 101% in test [16]; 99.6% in [17]; 106% in [18]. In addition, the growth in [19] was 108%; in test [20], 117%.
`COc1cc(/C=C/c2cc(/C=C/c3ccc(O)c(OC)c3)n(-c3ccccc3)n2)ccc1O`: the growth is -45.7% (active) in test [1]; -15.5% (active) in test [2]; -39% (active) in test [3]; 5.23% (active) in [4]; -70% (active) in [5]; -12.5% (active) in test [6]. For the same compound, the growth in test [7] was -71.5% (active); in test [8], -39.8% (active); in test [9], 16%; in test [10], -56% (active); in test [11], -3.38% (active); in [12], -52.4% (active). Also, the growth in test [13] is -53.2% (active); in test [14] it was 1.18% (active); in [15] it was 1.47% (active); in [16] it was -33.1% (active); in test [17], -86.5% (active); in test [18], -84.4% (active). Also, the growth in [19] was -37.1% (active); in test [20], -6.73% (active).
Consider `CN1CCc2cccc3c2C1Cc1ccc(O)c(O)c1-3` (stereo not given), for which the growth in [1] is 96.3%; in test [2], 64.3%; in test [3] it was 83.1%; in test [4], 65.7%; in test [5], 91.1%; in test [6], 87.6%. Further, the growth in test [7] was 97.8%; in [8], 84.2%; in test [9], 103%; in test [10] it was 76.1%; in [11], 70.7%; in test [12] it was 76.2%. The growth in test [13] was 83.6%; in test [14] it was 111%; in test [15], 99.9%; in [16], 65.6%; in test [17], 97.5%; in test [18], 105%. The growth is 67.8% in [19] and 115% in test [20].
In the case of `O=C(N/N=C(\CS(=O)(=O)c1ccccc1)c1cc2ccccc2oc1=O)c1ccccc1`, the growth is 111% in [1]; 109% in test [2]; 110% in [3]; 99.4% in [4]; 132% in test [5]; 99.2% in [6]. For the same compound, the growth in test [7] was 101%; in test [8] it was 103%; in test [9] it was 94.6%; in [10], 110%; in test [11] it was 107%; in test [12] it was 108%. Further, the growth in [13] is 93.2%; in test [14] it was 99.8%; in test [15], 96.3%; in test [16], 98.3%; in test [17] it was 105%; in [18] it was 97.9%. Further, the figures for the growth in test [19] and in test [20] were 96.6% and 107%, respectively.
